CendR NRP1 mod: alters CendR peptide binding to human NRP-1; 360,000 compounds, 0.85% hits; inhibition, % at 25 µM; FAM-RPARPAR peptide binding to NRP-1, fluorescence polarization; O14786;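 active = inhibition or corrected inhibition above about 18%, plus a signal ratio from 0.5 to 1.5, limit read from the data, passing the limit was not always enough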
A3G deaminase: blocks human APOBEC3G single-stranded DNA deamination. inhibition, % at 20 µM. recombinant A3G, ssDNA deamination FAM/TAMRA fluorescence. AID 493012. Q9HC16. 330,000 compounds, 0.28% hits;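 active = inhibition of at least 40% at 20 µM, with no more than 30% in the related APOBEC3A deaminase screen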;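 note: plate controls were DMSO wells with A3G for no effect and wells lacking A3G enzyme for full effect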
beta cell repl: inducers of beta-cell replication in MIN6 cells; MIN6 cells proliferation, ATPlite luminescence, 48 h; cells starved in 0.2% serum; 100% = growth in 10% serum; proliferation, % at 10 µM; 330,000 compounds, 0.29% hits; AID 2380;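 active = compounds whose signal lies at least 3.5 SD above the mean of all wells on their plate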;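 note: 0% = DMSO-treated cells in low-serum medium and 100% = 10% serum control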
A3A deaminase: inhibitors of human APOBEC3A DNA deaminase; P31941; recombinant A3A, FAM/TAMRA ssDNA deamination fluorescence; inhibition, % at 20 µM; 330,000 compounds, 0.41% hits; AID 493011;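 active = at least 40% inhibition at 20 µM here, with at most 30% in a related deaminase screen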;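 note: plate controls were A3A with DMSO for no effect and wells lacking A3A enzyme for full effect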
VLA-4 inh: inhibition in a human VLA-4 binding assay | P13612 | VLA-4 expressing cells, ligand binding flow cytometry | inhibition, % (about 7 µM as worked out from the volumes in the protocol) | 330,000 compounds, 0.2% hits | AID 2557; in the data active = inhibition above about 50%
Target sequence (P13612 whole entry, looked up): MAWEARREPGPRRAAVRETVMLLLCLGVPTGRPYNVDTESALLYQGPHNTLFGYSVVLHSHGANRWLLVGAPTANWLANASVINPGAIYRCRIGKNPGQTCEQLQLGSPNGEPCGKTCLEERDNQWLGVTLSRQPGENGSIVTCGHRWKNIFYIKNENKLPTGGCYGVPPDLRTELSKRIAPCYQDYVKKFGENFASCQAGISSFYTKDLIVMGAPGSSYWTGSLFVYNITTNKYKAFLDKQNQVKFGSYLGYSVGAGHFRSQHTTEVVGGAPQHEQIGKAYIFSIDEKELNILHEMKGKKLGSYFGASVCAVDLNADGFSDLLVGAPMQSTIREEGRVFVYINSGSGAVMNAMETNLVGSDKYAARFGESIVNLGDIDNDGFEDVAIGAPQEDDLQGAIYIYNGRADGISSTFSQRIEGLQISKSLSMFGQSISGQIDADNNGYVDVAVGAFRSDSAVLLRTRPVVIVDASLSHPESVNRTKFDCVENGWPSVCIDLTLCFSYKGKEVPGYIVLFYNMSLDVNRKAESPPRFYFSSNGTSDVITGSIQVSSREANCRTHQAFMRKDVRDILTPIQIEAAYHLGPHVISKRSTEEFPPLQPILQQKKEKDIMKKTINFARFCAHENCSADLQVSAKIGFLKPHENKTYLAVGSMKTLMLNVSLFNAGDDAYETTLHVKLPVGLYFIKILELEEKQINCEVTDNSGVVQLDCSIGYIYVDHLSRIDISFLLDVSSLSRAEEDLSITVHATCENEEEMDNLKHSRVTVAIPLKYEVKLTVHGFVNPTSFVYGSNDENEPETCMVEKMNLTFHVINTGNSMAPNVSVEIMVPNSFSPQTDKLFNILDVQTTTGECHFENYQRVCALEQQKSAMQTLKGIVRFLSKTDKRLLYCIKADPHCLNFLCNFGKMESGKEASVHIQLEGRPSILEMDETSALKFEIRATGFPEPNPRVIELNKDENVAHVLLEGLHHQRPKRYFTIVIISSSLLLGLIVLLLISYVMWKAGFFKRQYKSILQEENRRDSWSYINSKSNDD
VLA-4 mod pick: confirmation of allosteric modulators of human VLA-4 integrin. shares compounds with VLA-4 inh. U937 cells, HUTS-21 LIBS mAb binding, flow cytometry; LDV ligand present at threefold Kd. inhibition, % at 6.7 µM. 1,300 compounds, 2% hits. AID 2813; in the data active = inhibition above about 40%;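 note: 0% = ligand without compound and 100% = no ligand background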
APOBEC3A confirm: APOBEC3A (human) deaminase inhibition, confirmed; recombinant A3A, ssDNA deaminase UDG fluorescence assay; 1,400 compounds, 63% hits; inhibition, % at 20 µM; shares compounds with A3A deaminase; AID 493151;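 active = inhibition reaching a set limit, 80% of the first screen's cutoff, at 20 µM in any replicate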;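 note: plate controls were DMSO wells with A3A for no effect and wells lacking A3A enzyme for full effect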
A3G conf: confirmation of human APOBEC3G DNA deaminase inhibitors. shares compounds with A3G deaminase. recombinant A3G ssDNA deaminase, UDG/FAM-TAMRA fluorescence. inhibition, % at 20 µM. 890 compounds, 72% hits. AID 493152;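 active = inhibition reaching a set limit in any replicate at 20 µM, the limit being 80% of the first screen's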
UDG A3G counter: inhibits E. coli UDG, flagging false APOBEC3G inhibitors; 710 tested, under 10 active; shares compounds with A3G deaminase; inhibition, % at 20 µM; UDG counterscreen, FAM/TAMRA oligo fluorescence;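 active = compounds giving 40% or more inhibition at 20 µM in any one of the three replicates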;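 note: plate controls were DMSO wells with UDG and oligo for no effect and DMSO wells lacking both for full effect; inhibitors lower the FAM signal released by uracil excision and alkaline cleavage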
* marks the source's active call; other numbers are inactive results; nt = no result given. Rows were chosen to be rich in hits. Some 1.8% of all compounds tested hit in one or more screens of this group.

SMILES	CendR NRP1 mod	A3G deaminase	beta cell repl	A3A deaminase	VLA-4 inh	VLA-4 mod pick	others
CCC(=O)NC(=S)Nc1ccccc1C(=O)NC1CCCCC1	-1	-4	1	-1	44	7
CC(C)CNC(=O)c1ccc(-c2ccc(F)c(F)c2)c2ccoc12	4	nt	nt	nt	nt	nt
CSc1nsc(SC)c1-c1ccc(Cl)cc1	1	nt	nt	nt	nt	nt
O=C(C1CCC(CNS(=O)(=O)c2cccc3cccnc23)CC1)N1CCc2ccccc21 (centres undefined)	2	-8	-1	-4	53*	11
CCN(C(=O)COC(=O)CCc1ccc(OC)cc1)c1c(N)n(Cc2ccccc2)c(=O)[nH]c1=O	-1	-7	-4	-4	nt	nt
COc1ccc2c(-c3ccc(OCCN4CCCCC4)cc3)c(-c3ccccc3OC)sc2c1	0	1	nt	2	nt	0
O=C1C(O)=C(O)C(=O)c2ccccc21	2	-2	-4	0	-29	nt
CCCCSCCCNC(=O)c1ccc(CS(=O)(=O)c2ccc(OC)cc2)o1	-1	-8	2	-4	-7	nt
CCOc1ccc(NC(=O)CN(c2ccc(OCC)cc2)S(=O)(=O)c2c(C)[nH]c(=O)[nH]c2=O)cc1	-16	-5	-1	0	-5	10
CCOC(=O)C1(S(=O)(=O)c2ccc(Cl)cc2)CCN(Cc2ccc(C)cc2)CC1	-6	-8	-5	-5	9	6
CCOC(=O)C1CCCN(S(=O)(=O)c2cc(Br)cc3c2N(C(=O)CC)CC3)C1 (centres undefined)	2	-10	4	-4	0	nt
CC[C@@H]1C=C(C(=O)O)[C@H](c2cccc(C)c2)N1S(=O)(=O)c1ccc(C)cc1	-11	8	-1	-5	28	0
Cc1ccc(S(=O)(=O)N2[C@@H](c3ccc(F)cc3)C(C(=O)O)=C[C@H]2CC2CCCC2)cc1	2	1	0	1	-24	0
CC(C)C(NS(=O)(=O)c1ccc2c(c1)C(C)(C)C(=O)N2C)C(=O)NCc1ccccc1Cl (centres undefined)	-20	-4	3	-4	74*	-15
Cc1ccc(C(=O)c2cc([N+](=O)[O-])ccc2N2CCOCC2)c(C)c1	4	-5	-4	-6	26	50*
O=C(Cc1ccccc1)NCCc1ccc(Cl)cc1Cl	19	-6	-1	-3	10	nt
COc1ccc(CCNC(=O)Cc2cc(OC)c(OC)cc2Br)cc1OC	-2	0	-2	2	5	nt
COC(=O)c1sccc1NC(=O)Nc1ccccc1C	-4	3	1	0	-34	1
Cc1ccc2c(c1)N(CC(=O)NCC(C)c1ccccc1)C(=O)c1cccnc1O2 (centres undefined)	-14	-13	-5	0	53*	3
O=C(N1CCN(c2ccccn2)CC1)N1c2ccccc2Sc2ccccc21	-10	-4	-6	-3	67*	0
Nc1ccc(C(=O)N2CCN(S(=O)(=O)c3ccc4c(c3)OCCO4)CC2)cc1[N+](=O)[O-]	10	-6	-3	0	6	nt
O=C(O)c1cccc(NS(=O)(=O)c2cccc3cccnc23)c1	3	2	-4	6	50*	18
Cc1cccc(NC(=O)CSCC(=O)N(C)CCOc2ccc(Cl)cc2)c1	-2	-6	0	23	52*	-2
COc1ccc(-n2nc(C(=O)NCC(=O)Nc3ccc(F)cc3)c3ccccc3c2=O)cc1	6	2	0	-3	6	nt
CCCOc1c(OC)cccc1C1CC(=O)Nc2cc3c(cc21)OCCO3 (centres undefined)	5	-9	-3	-2	10	5
SMILES	CendR NRP1 mod	A3G deaminase	beta cell repl	A3A deaminase	VLA-4 inh	VLA-4 mod pick	others
COc1cccc(C(C(=O)NC2CCCCC2)N(C(=O)Cc2cccs2)c2ccc(-n3cnnn3)c(OC)c2)c1 (centres undefined)	-2	-6	-2	-4	54*	-4
CNC(=O)c1c(O)c2cccc3c2n(c1=O)CC3	13	-2	-7	-3	15	nt
Cc1cccc(-c2n[nH]c(=S)n2/N=C/c2ccc(C)o2)c1	11	33	-2	-5	-2	nt
CC1CCC(NC(=O)N(CCCl)N=O)CC1 (centres undefined)	9	-6	0	-1	65*	0
CN1C(=O)C(C)(C)c2cc(S(=O)(=O)NCc3ccc(Cl)cc3)ccc21	-14	-6	-3	-4	0	0
C[C@H]([C@H](O)c1ccccc1)N(C)C(=O)CN	-5	-9	-4	-3	51*	-1
Oc1ccc(CCNc2ncnc3ccc(Cl)cc23)cc1	-1	-4	-8	-1	3	nt
CCOC(=O)c1cnc2cc(-c3ccc(C)cc3)nn2c1C	-1	nt	nt	nt	nt	nt
COc1ccc(/C=N/NC(=O)c2nn(-c3ccccc3)c(=O)c3c(N)scc23)cc1	-12	34	-5	-14	0	nt
CC(=O)Nc1ccc(NC(=O)C(C)OC(=O)CSc2ccc(Br)cc2C)cc1 (centres undefined)	22	-7	0	-2	6	nt
COc1cnc(NS(=O)(=O)c2ccc(N)cc2)nc1	4	50*	-6	18	59*	1	A3G conf=20*;UDG A3G counter=-2
COc1cccc(-n2nc(C#N)c(Cl)cc2=O)c1	-3	-5	-5	-1	nt	nt
CC(=O)NC(Cc1ccc(C(C)C)cc1)C(=O)NC1CCN(C(=O)c2cccc(C)c2)CC1 (centres undefined)	-1	-5	2	-1	-5	nt
COC(=O)c1cccc2c1-c1ccccc1/C2=N\NC(N)=O	5	11	-5	-7	-7	nt
Cc1ccc(Cl)cc1N1CCN(C(=S)NCCc2ccccc2)CC1	2	-1	-5	-3	8	nt
COc1ccccc1-c1sc2ccccc2c1-c1ccc(OCCN2CCCCC2)cc1	-1	0	nt	3	nt	0

Compound activity deposited in PubChem by several laboratories.
